Data from PubChem BioAssay (NCI).
This is part of a sample that, as a whole, favours compounds with a hit. Of some 79,000 tested, about 15% had one in any assay. Unmarked numbers belong to inactive results. Activity calls are given as the source filed them. No stated cut-off is given here; in the data, active means growth inhibition above about 70%; inactive means the rest.

Legend:
[1] = NCI Yeast Anticancer Drug Screen. Data for the rad50 strain (AID 155);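 further: 0% = growth of vehicle-only cultures of the same strain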; details: S. cerevisiae rad50 strain growth inhibition; at 50.0 µM; hits give high values
How it was run: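 Readout: growth inhibition relative to vehicle-treated cultures. Compound exposure was carried out in a genetically defined yeast strain deficient in DNA damage repair.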

[2] = NCI Yeast Anticancer Drug Screen. Data for the mec2-1 strain (AID 157); details: S. cerevisiae mec2-1 strain, at 50.0 µM, hits give high values
How it was run: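 Using mec2-1 yeast: add compound, measure growth, express inhibition versus vehicle-treated cultures.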

[3] = NCI Yeast Anticancer Drug Screen. Data for the sgs1 mgt1 strain (AID 161);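 further: 0% = growth of cultures given vehicle only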; details: S. cerevisiae sgs1 mgt1 strain, at 50.0 µM, hits give high values
How it was run: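 Percent growth inhibition was derived by comparing compound-exposed mutant yeast with vehicle-exposed cultures. The strain carries alterations in DNA damage repair.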

[4] = NCI Yeast Anticancer Drug Screen. Data for the cln2 rad14 strain (AID 165);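 further: 0% = growth equal to vehicle treated cultures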; details: S. cerevisiae cln2 rad14 strain, at 50.0 µM, hits give high values
How it was run: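 Yeast strain cln2 rad14, bearing defects in cell cycle control and DNA repair, serves as the test system; values reflect growth inhibition compared with vehicle.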

[5] = NCI Yeast Anticancer Drug Screen. Data for the bub3 strain (AID 167); details: S. cerevisiae bub3 mutant strain, at 50.0 µM, hits give high values
How it was run: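 Readout: yeast growth inhibition, expressed relative to vehicle-only wells. The test organism is a mutant strain from a panel with lesions in DNA repair or checkpoint genes.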

[6] = NCI Yeast Anticancer Drug Screen. Data for the mlh1 rad18 strain (AID 175); details: S. cerevisiae mlh1 rad18 strain growth inhibition; at 50.0 µM; hits give high values
How it was run: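 Steps: expose repair-defective yeast to compound; measure growth; express inhibition against vehicle-treated controls.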

Compound | growth inhibition [1] | growth inhibition [2] | growth inhibition [3] | growth inhibition [4] | growth inhibition [5] | growth inhibition [6]
Nc1ncnc2nc(SC3OC(CO)C(O)C(O)C3O)[nH]c12 (stereo unspecified) | 10.2% | -9.65% | 9.9% | -9% | 12.8% | 2.85%
CC(=O)c1c(C)c(C)c(=O)n(C/C=C(\C)CCC=C(C)C)c1O | 98% (active) | 99% (active) | 98.7% (active) | 97.4% (active) | 98.3% (active) | 98.1% (active)
CC(C)(CN1CCCCC1)C(=O)/C=C/c1ccc(Cl)cc1 | 34.6% | 11.9% | 36.2% | 38.5% | 12.6% | 46.7%
O=c1c(F)cn2c(=O)n1CCCCCCCn1c(=O)c(F)cn(c1=O)CCCCCCC2 | 1.3% | -24.4% | 1.65% | 0.7% | -13.4% | 1.55%
CC=C/C=C/[C@@H]1O[C@](O)([C@H](CC)C(=O)NC/C=C/C=C(\C)[C@@H](OC)[C@@H](C)[C@@H]2O[C@H](/C=C/C=C/C=C(\C)C(=O)c3c(O)cc[nH]c3=O)[C@H](O)[C@@H]2O)[C@H](O)[C@H](O)C1(C)C | 35.2% | 18.9% | 38.9% | 36.2% | 29.9% | 15.6%
O=C(CSc1nc2ccccc2c2ccccc12)c1ccccc1 | 9.25% | -42.5% | -4.4% | -52% | -42.8% | 12.8%
CC(=O)ONc1nc(C)c(CCC2OCCO2)c(SC(=N)N)n1 | 28.9% | 27.2% | 30% | 14.9% | -1.7% | 38.2%
CCN(CC)c1ccc2cc(C(=O)Nc3cccc4ccccc34)c(=N)oc2c1 | 14.4% | 3.05% | -10.2% | -5.45% | -25.9% | -53.6%
Oc1ccc(-c2nc(-c3ccccc3)c(-c3ccccc3)[nH]2)cc1 | -23.1% | -14.9% | -1.1% | -46.3% | -8.3% | 4.05%
CC(=O)c1cc([N+](=O)[O-])c(O)c([N+](=O)[O-])c1O | 20.4% | -2.2% | -14.6% | 12.2% | 7.8% | 8.65%
Cc1cc(C)n(-c2ccncc2[N+](=O)[O-])n1 | 7.55% | 17.9% | -2.45% | -13.8% | 9.05% | 0.2%
CN1C(=O)Cc2ccccc21 | 9.9% | -7.25% | -13.3% | 11.5% | 20.8% | -1.05%
Cc1ccc(S(=O)(=O)OC2CCCCCC2c2ccccc2)cc1 (stereo unspecified) | 7.85% | -5.1% | 0.05% | -42.5% | -2.75% | -3.55%
NS(=O)(=O)c1ccc(NC(=O)CC(=O)c2ccccc2)cc1 | -57.4% | -32.7% | -36% | 0.35% | -25.6% | -38%
CCCCc1ccc2[n+](c1)C(C(=O)OCC)=PC2 (stereo unspecified) | -18.1% | -36.8% | -21.4% | -18.9% | -19.9% | -11.9%
Oc1ccc(Cl)cc1CN1CCOCC1 | 31.3% | 11.6% | 36.1% | 21.5% | 13.3% | 34.5%
CC1CC(C#N)=C(NC#N)NC1=O (stereo unspecified) | -0.5% | 12.4% | 19.2% | 5.55% | -0.75% | 9.4%
Cc1cc2nc(-c3cc4cc(Cl)cc(Cl)c4oc3=O)[nH]c2cc1C | 10.6% | 17.8% | 2.7% | -5.4% | 17.2% | -0.4%
CN(C)/C=N\c1ncnc2c1ccn2C1OC(CO)C(O)C1O (stereo unspecified) | -2.15% | -5.4% | -10.3% | 10.2% | 3.15% | -4.7%
Cc1ccc(O)c(O)c1 | 33.9% | -13.1% | -6.45% | -8.9% | -20.3% | 23.9%
COc1ccc(C2C3=C(CCCC3=O)N(c3ccccc3)C3=C2C(=O)CCC3)cc1 | -67% | -18.4% | 3.3% | 19.9% | 7.4% | -27.5%

Compound | growth inhibition [1] | growth inhibition [2] | growth inhibition [3] | growth inhibition [4] | growth inhibition [5] | growth inhibition [6]
O=C1CCC2(C=Nc3ccccc32)C2Cc3ccccc3N12 (stereo unspecified) | -27.3% | -11.8% | -6.8% | 3.75% | 8.05% | -29.7%
O=C1CC(=O)N2CCCCC2N1 (stereo unspecified) | -17.7% | -5.15% | -0.25% | -10.9% | 6.4% | -25.7%
COc1cc(/C=C/C(=O)O)cc(OC)c1OC | -4.95% | -2.1% | 12.9% | 6.1% | 11.2% | 10.7%
CC(=O)c1c(C)cc2cccc(OC3OC(CO)C(O)C(O)C3O)c2c1O (stereo unspecified) (tested in a mixture with another compound) | 9.1% | 8.2% | -18.6% | 0% | -7.25% | -56.3%
COc1cc(-c2[nH]ncc2CCCC(=O)Nc2ccccc2[N+](=O)[O-])ccc1O | 20.9% | -2.75% | -14.5% | 7.8% | -2.75% | 18.5%
O=C(O)/C(=C/C=C/c1ccccc1)c1csc(-c2nc(/C(=C\C=C\c3ccccc3)C(=O)O)cs2)n1 | 22% | 13.3% | 19.4% | 16.9% | 19.1% | 9.15%
CCOC(=O)c1c(C)c2c(n1C)CCC(C(=O)OCC)C2=O (stereo unspecified) | -3.15% | 9.4% | 10.3% | 11.4% | 4.6% | 0.45%
OC1C=CC2CCC1C2 (stereo unspecified) | -4.85% | 7.15% | -16.4% | 6% | 10.8% | 5.2%
O=C(c1ccc(OC(=O)c2ccccc2O)cc1)c1ccc(OC(=O)c2ccccc2O)cc1 | 27.6% | 6.75% | 29.3% | -100% | 8.3% | 15.9%
CC(=O)OCCn1c(Cc2ccc(Cl)cc2)nn(C(C)=O)c1=O | 14.4% | 5.95% | 20.1% | 6.7% | -15.2% | 15.3%
O=C(c1ccccc1)c1ccc2ccc(F)cc2c1C(=O)O | -4% | 17.9% | 2.05% | -17.9% | 16.6% | -7.7%
c1ccc(CSCCc2ccncc2)cc1 | 16.4% | -13.6% | -21.1% | -3.2% | -3.55% | 20.2%
CCCCCCc1ccccn1 | 4.6% | 9.3% | 9.6% | -1.6% | -1.4% | 17.8%
CN(C)c1ccc(/[N+]([O-])=C/C=C/C=[N+](/[O-])c2ccc(N(C)C)cc2)cc1 | -1.35% | 3.8% | 1.55% | -28.6% | 13.2% | -14.6%
CCOP(=O)(OCC)C(Cc1cn(S(=O)(=O)c2ccc(C)cc2)cn1)C(=O)O (stereo unspecified) | -14.2% | 12.5% | 5.9% | 16.2% | 21.4% | -17.4%
C=CCNC(=O)C(=O)NCC=C | 3.65% | -16.2% | -11.2% | -24.6% | -8.25% | 2.1%
Cc1ccccc1-c1nc2c([nH]1)c(=O)n(C)c(=O)n2C | 32.8% | -2.2% | -10.2% | -32.3% | 0.25% | 2.75%
O=c1[nH]c2cc3[nH]c4ncccc4c(=O)c3cc2[nH]1 | -3.7% | 0.15% | -22.7% | 8.15% | -1.15% | 21.3%
COC(=O)CC(C)(O)CCCC(C)C (stereo unspecified) | 11.2% | -5.15% | 16.9% | -17.9% | 3.9% | -14.2%
CCN(CC)CCn1cnc(C#N)c1N | 4.45% | 1.05% | -1.35% | -27.6% | 1.65% | -0.2%
